# From PubChem BioAssay AID933 (National Center for Advancing Translational Sciences (NCATS), 2007)
# Results filed as inconclusive are left out. Unmarked numbers belong to inactive results. The call rests on the fitted dose curve; in most records, active means well fitted activation curve with a large enough effect in the signal ratio, with a control signal flat; inconclusive means small, poorly fitted or top-dose-only effect, or a change in a side signal; inactive means flat fitted curve, though single readings scatter; the % refers to the signal ratio.
# Target: Thyrotropin receptor (Homo sapiens) (UniProt P16473)
# Sequence (P16473 whole entry, looked up): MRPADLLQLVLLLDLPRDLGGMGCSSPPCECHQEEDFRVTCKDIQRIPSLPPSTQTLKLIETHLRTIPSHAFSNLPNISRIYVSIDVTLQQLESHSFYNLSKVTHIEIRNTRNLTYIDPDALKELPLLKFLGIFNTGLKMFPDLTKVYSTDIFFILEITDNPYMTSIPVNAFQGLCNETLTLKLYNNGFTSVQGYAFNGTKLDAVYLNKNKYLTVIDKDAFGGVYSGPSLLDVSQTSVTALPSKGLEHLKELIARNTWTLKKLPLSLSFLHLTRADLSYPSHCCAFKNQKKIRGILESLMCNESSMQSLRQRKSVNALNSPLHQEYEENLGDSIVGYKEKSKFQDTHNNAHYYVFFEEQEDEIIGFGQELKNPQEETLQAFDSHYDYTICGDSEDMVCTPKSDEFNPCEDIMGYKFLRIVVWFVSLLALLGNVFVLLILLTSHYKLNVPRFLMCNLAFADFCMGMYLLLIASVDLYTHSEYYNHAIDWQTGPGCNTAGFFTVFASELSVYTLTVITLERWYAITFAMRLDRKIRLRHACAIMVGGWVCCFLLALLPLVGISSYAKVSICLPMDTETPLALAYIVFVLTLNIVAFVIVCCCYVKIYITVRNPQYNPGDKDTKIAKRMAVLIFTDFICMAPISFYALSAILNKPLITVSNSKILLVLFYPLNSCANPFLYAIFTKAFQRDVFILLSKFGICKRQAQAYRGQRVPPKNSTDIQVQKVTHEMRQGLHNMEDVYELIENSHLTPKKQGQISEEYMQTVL
# Assay: Secondary Concentration-Response Assay for Agonists of the Thyroid Stimulating Hormone Receptor: HTRF Activity Detection;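 further: HEK 293 cells stably expressing human TSHR with RO 20-1724 phosphodiesterase inhibitor; % of control where 0% means no effect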
# Conditions: HEK293-TSHR cells, cAMP HTRF ratio, 30 min; series mostly up to 91.7 µM; activation: at the top concentration
# Description: NIH Chemical Genomics Center [NCGC]
# NIH Molecular Libraries Screening Centers Network [MLSCN]
# PI Name: Dr. Marvin Gershengorn, NIH
# Confirmation of Thyroid Stimulating Hormone Receptor Agonists
# TSH is an alpha/beta heterodimeric glycoprotein hormone secreted from the anterior pituitary gland which belongs to the glycoprotein hormone family. The actions of TSH are mediated by a seven-transmembrane receptor, which upon TSH binding couples preferentially to the G-alpha (s) protein (Gs), resulting in activation of adenylate cyclase and increase in cyclic adenosine 3', 5' monophosphate (cAMP). The TSH receptor (THSR) is mainly expressed in thyroid follicular cells and regulates their growth and function. Recombinant TSH is used to activate TSHR in patients with thyroid cancer receiving thyroid hormone suppression therapy and to screen for residual tumor after surgery, but it is expensive and must be administered intramuscularly. An orally active small molecule TSHR agonist would serve as an invaluable research tool for studying TSHR pharmacology and physiology, and would have multiple advantages in therapeutic settings. However, no selective small molecule agonist of the TSH receptor exists, and no small molecule screen for TSHR agonists has ever been reported.
# A confirmatory assay of putative TSHR agonists was conducted on a different TSHR transfected HEK 293 cell line, using an orthogonal detection technology to measure cAMP stimulation: antibody-based Homogeneous Time Resolved Fluorescence (HTRF).
# NCGC Assay Protocol Summary:
# Homogeneous Time Resolved Fluorescence (HTRF) cAMP Assay. HEK 293 cells stably transfected with a vector containing the TSHR and maintained under hygromycin selection were obtained from the laboratory of Dr. Marvin Gershengorn. […] Plates were measured using the Envision plate reader (PerkinElmer, Boston, MA) with excitation at 330 nm and emissions of 615 nm and 660 nm.
# Keywords: Thyroid-stimulating hormone TSH, TSHR, TSHR agonist, quantitative high throughput screening, qHTS, HTS, probe identification, CNG, cAMP, cyclic nucleotide gated ion channel PubChem
row,SMILES,activation
1,O=c1[nH]c(=O)n(Cc2ccco2)c(O)c1C=NC1CC1,-0.432% [at 0.00035 µM]
2,C=CCN1C(=O)C2(C(C(=O)OC)=C(N)Oc3c2c(=O)oc2ccccc32)c2ccccc21 (stereo not drawn),9.85%
3,CCOC(=O)C1=C(N)Oc2c(c(=O)oc3ccccc23)C12C(=O)N(C)c1ccccc12 (stereo not drawn),3%
